High-throughput results (PubChem)
Only some compounds are listed: those with a hit (about 2% of all), similar ones and a draw of the others.
EP2 modulator: modulators of human EP2 prostaglandin E2 receptor; P43116; actives 0.83% (n = 260,000); induction, % at 25 µM; EP2-expressing cells, cAMP HTRF FRET, PGE2 co-stimulation; AID 940;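 active means compounds whose cAMP rise, as percent of the full-agonist control response, exceeds 60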;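 further: rat C6 glioma line stably carrying human EP2 under a CMV promoter; the protocol text gives 20 µM as final concentration; 100% = response of wells given 1 µM PGE2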
PGE2 EP2 inh: inhibitors of human EP2 prostaglandin E2 receptor; inhibition, % at 25 µM; actives 0.52% (n = 260,000); AID 1422; C6 glioma cells expressing human EP2, cAMP TR-FRET; cells stimulated with saturating PGE2;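 active means percent inhibition above 40 after rounding to a whole number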;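 further: rat C6 glioma host cells with rolipram phosphodiesterase inhibitor present; the protocol text gives 20 µM as final concentration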
S1P4 antagonist: antagonists of human S1P4 receptor; O95977; S1P4-expressing cells, antagonist mode, reporter read-out; inhibition, % at 4.98 µM; actives 0.26% (n = 220,000); AID 1510; in the data active means inhibition above about 29%;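 further: 0% = wells stimulated with agonist and 100% = vehicle wells without agonist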
Target sequence (O95977 whole entry, looked up): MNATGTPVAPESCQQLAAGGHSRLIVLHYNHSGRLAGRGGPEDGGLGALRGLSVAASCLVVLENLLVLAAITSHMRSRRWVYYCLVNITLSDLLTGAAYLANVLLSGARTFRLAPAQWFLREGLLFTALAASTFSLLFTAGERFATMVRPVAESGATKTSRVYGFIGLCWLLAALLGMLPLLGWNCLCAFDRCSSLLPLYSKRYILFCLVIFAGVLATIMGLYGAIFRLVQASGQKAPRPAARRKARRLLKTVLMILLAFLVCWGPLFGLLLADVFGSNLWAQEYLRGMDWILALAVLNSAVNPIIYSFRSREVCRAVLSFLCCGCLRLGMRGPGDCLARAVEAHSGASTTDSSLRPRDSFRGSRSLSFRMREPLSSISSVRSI
S1P3 antag: blocks the human S1P3 receptor | CHO S1P3 NFAT-BLA reporter, FRET fluorescence, antagonist mode | actives 0.27% (n = 170,000) | AID 485 | inhibition, % at 4.98 µM;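 active means inhibition above the plate cutoff, the mean inhibition of test wells on that plate plus 3 SD, cut at about 28% in these data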;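 further: cells challenged with S1P at its EC80 of 0.8 µM; blue over green emission ratio from cleaved BLA substrate after 4 h stimulation; 0% = S1P-stimulated wells and 100% = unstimulated DMSO-only wells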
S1P4 ag: agonists of human S1P4 receptor; O95977; S1P4-expressing cell line, agonist reporter assay; activation, % at 4.98 µM; actives 0.35% (n = 220,000); AID 1509; in the data active means activation above about 11%;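 further: 0% = DMSO vehicle and 100% = reference agonist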
EP2 confirm: human EP2 receptor cAMP induction, negative in counter-screens; actives 47% (n = 1,300); C6 glioma EP2 cells, cAMP HTRF induction; plus low (about EC15) PGE2 agonist; calls only at 20 µM (by protocol); shares compounds with EP2 modulator;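 active means cAMP induction above 50% in the main assay while under 30% in all four parallel counter assays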;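 further: rat C6 glioma cells stably expressing human EP2 receptor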
Starred values were filed as active, the others as inactive; i = inactive; x = not tested or not shown; + = active, no number; ! = not active in a repeat.

SMILES	EP2 modulator	PGE2 EP2 inh	S1P4 antagonist	S1P3 antag	S1P4 ag	EP2 confirm
CCCCCC1C(=O)CCC1CC(=O)OC (centres undefined)	13	10	x	x	x	x
CCC(c1nnnn1C1CCCCC1)N(Cc1cccs1)Cc1cc2ccc(C)c(C)c2[nH]c1=O (centres undefined)	51	12	x	x	x	x
Cn1cc(CN2CCC(O)(c3ccccc3F)CC2)c2cc(F)ccc21	-102	5	x	x	x	x
CC(C)Sc1cc(N2CCOCC2)nc(-c2ccc(Cl)cc2)n1	82*	10	4	x	0	i
Cc1nn(C)cc1S(=O)(=O)Nc1cccc(N2CCCC2=O)c1	-5	7	x	x	x	x
Cc1ccc(-c2csc(Nc3ccc(C(=O)O)cc3)[n+]2Cc2ccccc2)cc1	76*	4	-3	-2	0	+
CC(=O)NN1C(=O)c2ccc(Oc3ccc([N+](=O)[O-])cc3)cc2C1=O	0	14	-1	x	0	x
COc1ccccc1N(C(=O)NCc1ccccc1)C1=NCC(C)S1 (centres undefined)	69*	9	22	-22	0	+
CC(N)c1nc2ccccc2[nH]1 (centres undefined)	-12	20	x	x	x	x
O=C(COc1cccc2ccccc12)N1CCc2ccccc21	37	12	x	x	x	x
C=C[C@@H](C1=CC(=O)C(OC)=C(OC)C1=O)c1ccccc1	-32	120*	x	x	x	x
COc1cccc(/C(O)=C2/C(=O)C(=O)N(Cc3ccco3)C2c2cccnc2)c1 (centres undefined)	-3	7	x	x	x	x
Cn1c(=O)[nH]c(=O)c2c1nc(NC1CCCCC1)n2Cc1ccccc1Cl	7	10	x	x	x	x
O=C(/C=C/c1ccccc1)c1ccc(O)cc1O	-8	11	x	x	x	x
CCC(=O)N1CCN(c2ccc(NC(=O)COc3ccccc3)cc2)CC1	-25	3	x	x	x	x
Cc1ccc(N(CC(=O)N/N=C/c2ccc(OC3CSC3)cc2)S(=O)(=O)c2ccccc2)cc1	76*	15	4	x	-1	+
N#CC1=C(N)S[C@H](C(=O)C23CC4CC(CC(C4)C2)C3)[C@H]1c1ccncc1	66*	11	-1	-86	-1	i
Cc1cc(SCC(=O)NCCC2=CCCCC2)nc2ccccc12	70*	5	-6	13	0	i
CO/N=C/NC(=O)NOCc1ncc(C(F)(F)F)cc1Cl	28	-6	4	x	-3	x
CC1CCc2cc(F)cc3c(O)c(C(=O)NCc4ccco4)c(=O)n1c23 (centres undefined)	69*	x	1	x	0	i
CCc1nn(CC(=O)NC2CCc3ccccc32)c(=O)c2cc3ccsc3n12 (centres undefined)	13	x	x	x	x	x
CSc1nc(-c2ccccc2)c(C#N)c(=O)[nH]1	42	18	13	-10	0	x
O=C(Nc1cc(C(F)(F)F)ccc1-n1cncn1)c1ccc(-c2ccccc2)cc1	66*	6	4	x	2	+
O=c1cc(N2CCCCC2)c(-c2ccccc2)nn1Cc1cccc(Cl)c1	81*	7	-6	x	-1	+
CCOC(=O)c1c(-c2ccc(C)cc2)csc1NC(=O)c1ccc(N2C(=O)CCC2=O)cc1	70*	12	-20	16	1	i
SMILES	EP2 modulator	PGE2 EP2 inh	S1P4 antagonist	S1P3 antag	S1P4 ag	EP2 confirm
CC(Nc1ccccc1)c1cc(Cl)ccc1O (centres undefined)	1	4	-3	x	0	x
CC1CCCC(C)N1S(=O)(=O)c1ccc(S(=O)(=O)NC2CCCC2)cc1 (centres undefined)	-85	17	x	x	x	x
CC(Cc1ccccc1)C(=O)N1CCN(C)CC1 (centres undefined)	1	5	7	-12	0	x
CCc1ccc(N2CSC3=C(C#N)C(c4cccs4)CC(=O)N3C2)cc1 (centres undefined)	48	21	-5	-10	2	x
CNC(=O)c1[nH]cnc1C(=O)N[C@@H](Cc1ccccc1)C(=O)OC(C)(C)C	-2	6	8	-12	0	x
CN1[C@@H](C(=O)N2CCN(C(=O)c3ccco3)CC2)C[C@@H](c2cccs2)NS1(=O)=O	-23	x	x	x	x	x
COc1ccc(C2=NN(C(=O)c3cccs3)C(c3ccc(OC)cc3)C2)cc1 (centres undefined)	31	5	-7	13	-1	x
CCOC(=O)C1=C(N)OC(C)=C(C#N)C1c1ccco1 (centres undefined)	53	10	0	7	0	i
COC(=O)c1ccc2nc(NC(=O)c3ccc(Cl)cc3Cl)sc2c1	-22	21	x	x	x	x
Cc1cc(C(F)F)n2ncc(C(=O)NC3(c4ccc(F)cc4)CCCC3)c2n1	2	x	x	x	x	x
COc1cc(C)c(NC(c2ccccc2)c2ccccc2)cc1OC	67*	4	2	-6	1	+
Cn1c(=O)n(C)c2cc(C(=O)NC3(c4ccc(F)cc4)CCCC3)ccc21	-23	6	x	x	x	x
CCCCCn1c(CN2CCN(c3cc(Cl)ccc3C)CC2)nc2c1c(=O)[nH]c(=O)n2C	78*	6	-21	5	1	i
CC(=O)O[C@H]1CC[C@@]2(C)[C@@H](CC[C@H]3[C@H]2CC(=O)[C@]2(C)[C@@H]3C[C@H]3CC(C)=CC(=O)[C@@H]32)C1	64*	45*	x	x	x	i
Cn1c(N2CCC(C(=O)NC3CCCC3)CC2)nc2ccccc21	-14	x	x	x	x	x
O=C(O)[C@@H]1[C@H](C(=O)O)[C@@H](C(=O)O)C[C@H]1C(=O)O	61*	13	x	x	x	i
CCC(C)(C)NC(=O)C(c1ccccc1F)N(C(=O)c1csnn1)C1CC1 (centres undefined)	-16	7	x	x	x	x
CNC(=O)c1cc2c(=O)n3cc(C)ccc3nc2n(C(C)C)c1=N	73*!	14	1	-14	5	i
COc1ccc(S(=O)(=O)Nc2ccccc2)cc1OC	24	11	-2	x	-2	x
Nc1cccc(OCc2nc(N)nc(N)c2-c2ccc(Cl)cc2)c1	56	8	x	x	x	i
Cc1nc2c(-c3ccccc3)c(C)nn2c(C)c1CCC(=O)N1CCOCC1	78*	15	2	-15	0	i
COc1cc(NC(=S)N2CCN(c3ccccn3)CC2)cc(OC)c1OC	1	6	4	8	-1	x
COc1ccccc1-c1nnc(SCC(=O)c2ccc(C3CCCCC3)cc2)n1Cc1ccco1	54	7	-1	x	-1	+
COc1ccc(S(=O)(=O)/N=C2/C=CC(=O)C(C)=C2C)cc1	-19	13	-7	x	-3	x
CCOC(=O)c1c(N)nn(C(=O)C(C)(C)C)c1-c1ccccc1	78*	3	-5	-5	2	+
SMILES	EP2 modulator	PGE2 EP2 inh	S1P4 antagonist	S1P3 antag	S1P4 ag	EP2 confirm
CCCc1[nH]nc2c1C(c1cc(F)ccc1F)C(C#N)=C(N)O2 (centres undefined)	-17	6	x	x	x	x
O=c1[nH]c(N2CCCCC2)nc2c1CCN(Cc1ccc(F)c(F)c1)C2	-51	8	x	x	x	x
O=C(Nc1ccccc1N1CCCCC1)c1cnccn1	66*	5	2	-4	-1	+
Cc1ccc2[nH]c(=O)c(CN(Cc3cccnc3)C(=S)NCCc3ccccc3)cc2c1	-27	14	x	x	x	x
Cc1noc(C)c1CSc1nc2ccccc2c(=O)n1-c1ccc(Cl)cc1	71*	8	8	x	1	+
O=C(c1csc2c1CCCC2)N1CCc2c(nc[nH]c2=O)C1	-5	x	x	x	x	x
